{"source": "PubChem BioAssay AID1508622", "about": "(National Center for Advancing Translational Sciences (NCATS), 2021)", "note": "Calls of active or inactive are those of the source. The call rests on the fitted dose curve; in most records, active means well fitted activation curve with a large enough effect; inconclusive means small, poorly fitted or top-dose-only effect; inactive means no such curve, though single readings can be large or run the other way. Potency means the concentration at half of the fitted maximal effect.", "data": [{"assay": "Confirmatory qHTS for Identification of Small Molecule Activators of Huntingtin-Antisense Promoter Activity", "details": "HEK293 HTT-AS promoter firefly luciferase reporter, 24 h; series mostly up to 57.5 µM; activity change, positive = activation: at the top concentration", "in_short": "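HEK293 luciferase reporter cells, 2,500/well, cultured 24 h, then exposed to compounds at up to 57.5 uM final for 24 h at 37C. Firefly luciferase luminescence read; normalized to vehicle (0%) and zero RLU (-100%).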", "values": [{"smiles": "CCOc1ccc(C(=O)N(Cc2cc(OC)c(OC)c(OC)c2)c2ccccn2)cc1", "activity change, positive = activation": "-81.2% (inactive)"}, {"smiles": "COc1ccc(-c2[nH]c3ccccc3c2SCCNC(=O)c2cc(OC)c(OC)c(OC)c2)cc1", "activity change, positive = activation": "-35% (inactive)"}, {"smiles": "O=C(CN(c1cccc(C(F)(F)F)c1)S(=O)(=O)c1ccccc1)Nc1cccc(Cl)c1", "activity change, positive = activation": "-90.3% (inactive)"}, {"smiles": "CC(C)c1nc2ccc(C(=O)NCCCN3CCN(c4cccc(Cl)c4)CC3)cc2o1", "activity change, positive = activation": "-39% (inactive)"}, {"smiles": "Cc1oc(-c2ccc(C(=O)NCc3ccc(Cl)cc3)cc2)nc1CS(=O)(=O)c1ccccc1", "activity change, positive = activation": "-20% (inactive)"}, {"smiles": "CCOC(=O)c1cc(-c2ccc(F)cc2)n(CCC(=O)NCCc2ccc(C)cc2)c1C", "activity change, positive = activation": "-9.24% (inactive)"}, {"smiles": "COc1ccc(CCNC(=O)c2ccc3c(c2)CCN3S(=O)(=O)c2ccc(Cl)cc2)cc1", "activity change, positive = activation": "-16.4% (inactive)"}, {"smiles": "CCOC(=O)C1=C(CN2CCN(c3ccc(C)cc3C)CC2)NC(=O)NC1c1ccc(OC)cc1", "note": "(centres undefined)", "activity change, positive = activation": "-91.2% (inactive)"}, {"smiles": "COc1cccc(NC(CNS(=O)(=O)c2ccc(Cl)cc2)c2ccccc2)c1", "note": "(centres undefined)", "activity change, positive = activation": "-76.1% (inactive)"}, {"smiles": "COc1ccc(S(=O)(=O)Nc2cc3c(C(=O)OC(C)C)c(C)oc3c3ccccc23)cc1", "activity change, positive = activation": "-11.5% (inactive)"}, {"smiles": "CCOc1ccc(CCNC(=O)c2cc3c(-c4cccc(OC)c4)nn(C)c3s2)cc1OCC", "activity change, positive = activation": "-43.8% (inactive)"}, {"smiles": "Cn1c(=O)n(C)c2cc(NS(=O)(=O)c3ccc(C(C)(C)C)cc3)c(NCc3ccccc3)cc21", "activity change, positive = activation": "-50.6% (inactive)"}, {"smiles": "OCCCn1c(-c2ccc(F)cc2)csc1=Nc1ccc(F)cc1", "activity change, positive = activation": "-26% (inactive)"}, {"smiles": "CC(=O)c1ccc(NC(=O)c2ccc(-c3nc(CSc4ccc(C)cc4)c(C)o3)cc2)cc1", "activity change, positive = activation": "-63.7% (inactive)"}, {"smiles": "COc1ccc(Cl)cc1C1CC(=O)Nc2cc3c(cc21)OCCO3", "note": "(centres undefined)", "activity change, positive = activation": "-63.7% (inactive)"}, {"smiles": "COc1ccc(NS(=O)(=O)c2ccc3c(c2)CCCN3C(=O)C2CCC2)cc1OC", "activity change, positive = activation": "-84.1% (inactive)"}, {"smiles": "CCOc1ccc(C(NC(=O)c2cc(OC)c(OC)c(OC)c2)c2cc(Cl)c3cccnc3c2O)cc1", "note": "(centres undefined)", "activity change, positive = activation": "-41.4% (inactive)"}, {"smiles": "CC(C)c1ccc(NC(=O)CSC2=Nc3ccccc3C3=NC(CCC(=O)NCc4ccc(F)cc4)C(=O)N23)cc1", "note": "(centres undefined)", "activity change, positive = activation": "-27.6% (inactive)"}, {"smiles": "COc1ccc(-c2noc(N3CCN(c4cccc(C)c4C)CC3)n2)cc1OC", "activity change, positive = activation": "-84.3% (inactive)"}, {"smiles": "Cc1cccc(-n2c(-c3ccco3)nc3c(cnn3-c3ccccc3C)c2=O)c1", "activity change, positive = activation": "-11.9% (inactive)"}, {"smiles": "Cc1cc(NC(=O)c2cc(-c3ccc(F)cc3)on2)nn1Cc1ccc(Cl)cc1", "activity change, positive = activation": "-39% (inactive)"}, {"smiles": "COc1ccc(C(=O)Nc2nc(-c3nnn(-c4ccc(F)cc4F)c3C)ns2)cc1", "activity change, positive = activation": "-24.9% (inactive)"}, {"smiles": "CCOc1ccccc1C(=O)Nc1ccc2nc3c(c(Nc4ccc(OC)c(OC)c4)c2c1)CCCC3", "activity change, positive = activation": "-19.5% (inactive)"}, {"smiles": "CC(C)[C@H](CO)Nc1nc(Nc2ccc(C(=O)O)c(Cl)c2)c2ncn(C(C)C)c2n1", "activity change, positive = activation": "-3.92% (inactive)"}, {"smiles": "COc1ccccc1CNC(=O)Cn1c(=O)oc2cc(S(=O)(=O)N3CCC(C)CC3)ccc21", "activity change, positive = activation": "-39.5% (inactive)"}, {"smiles": "O=C(CSc1ccc(-c2ccccn2)nn1)Nc1ccc(F)c(F)c1", "activity change, positive = activation": "-65.4% (inactive)"}, {"smiles": "CCCCOC(=O)c1ccc(NC(=O)c2sc3nc(C)cc(C)c3c2N)cc1", "activity change, positive = activation": "-52.3% (inactive)"}, {"smiles": "O=C(O)c1cc(-n2c(/C=C\\c3ccc(F)cc3)nc3ccccc3c2=O)ccc1Cl", "activity change, positive = activation": "19.3% (inactive)"}, {"smiles": "CCOc1ccc(CCNC(=O)C(CC(C)C)N2Cc3ccccc3C2=O)cc1OCC", "note": "(centres undefined)", "activity change, positive = activation": "-50.7% (inactive)"}, {"smiles": "COc1ccc([C@@H]2CNC(=O)C2)cc1OC1CCCC1", "activity change, positive = activation": "2.02% (inactive)"}, {"smiles": "CCNc1nc2c(c(=O)n(C)c(=O)n2C)n1Cc1ccc(F)cc1", "activity change, positive = activation": "-94.7% (inactive)"}, {"smiles": "Cc1ccc(N2C(=O)C(CC(=O)Nc3ccccc3)N(CCC3=CCCCC3)C2=O)cc1", "note": "(centres undefined)", "Potency": "6.75 µM (active)"}, {"smiles": "Cc1cc(F)ccc1NC(=O)C1CCCN(C(=O)c2cnn(-c3ccccc3)c2-n2cccc2)C1", "note": "(centres undefined)", "activity change, positive = activation": "-38.7% (inactive)"}, {"smiles": "COc1cccc(NC(=O)CN2CCCN(S(=O)(=O)c3ccc(Br)cc3)CC2)c1", "activity change, positive = activation": "-30.8% (inactive)"}, {"smiles": "Cc1ccc(CNC(=O)c2c(Nc3ccccc3C)sc(C(=O)c3ccc(F)cc3)c2N)cc1", "activity change, positive = activation": "-52.7% (inactive)"}, {"smiles": "Cc1ccc(CNC(=O)c2c(Nc3c(C)cccc3C)sc(C(=O)c3ccccc3)c2N)cc1", "activity change, positive = activation": "-71% (inactive)"}, {"smiles": "Cc1cc(C)c(Cn2c3ccccc3c3cnn(CC(=O)N4CCCCC4)c(=O)c32)c(C)c1", "activity change, positive = activation": "-20.4% (inactive)"}, {"smiles": "COc1ccc(OC)c(CNS(=O)(=O)c2ccc3[nH]c4c(c3c2)CCCCC4)c1", "activity change, positive = activation": "-83.3% (inactive)"}, {"smiles": "Cc1cccc(Cn2c(SCc3ccc(C(=O)N4CCCCCC4)cc3)nc3ccncc32)c1", "activity change, positive = activation": "-47.9% (inactive)"}]}]}
